Assay results published in PubChem BioAssay AID463173 (ICCB-Longwood Screening Facility, Harvard Medical School, 2010).
Out of some 52,000 compounds screened, about 4,300 (8.3%) were called active. The full list was thinned out, with actives kept by preference. A number with no mark means an inactive call. Rule as the data show it: active = survival mostly below about 52% (no sharp cut-off); inactive = mostly above about 56%.

Tested on: DeltatarO mutant
Assay: growth inhibition of S. aureus wild type versus tarO mutant, primary screen, teichoic acid synthesis inhibitors, RN4220, OD600 (AID 463173)
Conditions: OD600, 18 h, stronger effect = lower value, screened at 18.75 µg/mL (by protocol)

SMILES	survival
COC(=O)c1ccc(C2c3c(-c4ccccc4O)n[nH]c3C(=O)N2Cc2cccnc2)cc1 (stereo not given)	72%
CCOC(=O)c1cc2c(=O)n3ccccc3nc2n(CC2CCCO2)c1=NC(=O)c1ccc(OC)cc1OC (stereo not given)	38% (active)
Cc1cc(Cl)ccc1NC(=O)c1cccc(NC(=O)N2CCSc3ncccc32)c1	74%
Cc1ccc(Cn2ccn(Cc3ccc(C)cc3)c(=O)c2=O)cc1	97%
CCOC(=O)c1ccccc1NC(=O)c1cn(CC(C)C)c(=O)c2cc(OC)c(OC)cc12	53%
COc1ccc(N2CCN(c3nc(-c4ccccc4F)nc4ccccc34)CC2)cc1	88%
O=C(Cn1ccc2cc(S(=O)(=O)N3CCCCC3)ccc21)NCCc1ccccc1Cl	-4% (active)
Cc1nn2c(=O)cc(COC(=O)c3ccc(NC(=O)COc4ccc(C)c(C)c4)cc3)nc2s1	116%
Cc1oc2ncn(CC(C)C)c(=O)c2c1C(=O)NCCCN1CCCCC1	101%
Cc1nc(N2CCCC2)c2c(C(=O)Nc3ccc(Br)cc3F)c(C)oc2n1	25% (active)
COc1ccc(-c2csc3nc(-c4ccc(F)cc4)oc(=O)c23)cc1OC	48% (active)
CCOC(=O)c1c(-c2ccc(OC)cc2)oc2ccc(OCc3ccc(F)cc3F)cc12	38% (active)
Cc1cc(Nc2ccccc2F)n2nc(-c3ccccc3)nc2n1	47%
Cc1cccc(C)c1NC(=O)C(=O)NCC(c1ccc2c(c1)OCO2)N1CCN(C)CC1 (stereo not given)	88%
COc1ccc(-c2[nH]c(-c3ccccc3)nc2SCC(=O)NC2CCCC2)cc1	67%
COC(=O)c1ccc(NC(=O)C(=O)NCCc2csc3nc(-c4ccccc4F)nn23)cc1	76%
CC(C)c1ccc(OCC(=O)Nc2c(Cl)ccc3nsnc23)cc1	41% (active)
COc1ccc2nc3sc(C(=O)NCCc4ccc(Cl)cc4)cc3cc2c1	103%
O=C(Nc1ccc(OC(F)(F)F)cc1)c1cc2c(=O)n3ccccc3nc2s1	87%
Cc1ccc(CN2CCC(CNc3ncnc4onc(-c5ccc(Cl)cc5)c34)CC2)cc1	80%
CC1=NN(c2ccccc2)C(c2ccccc2)C1 (stereo not given)	101%
CCOc1ccc(NC(=O)c2cc3c(C)nn(-c4ccccc4)c3s2)cc1	75%
Cc1c(NC(=O)c2cc([N+](=O)[O-])ccc2N2CCOCC2)cccc1-c1nc2ccccc2o1	50%
Cc1ccc(N2C(=O)C(CC(=O)Nc3ccccc3)N(CCC3=CCCCC3)C2=O)cc1 (stereo not given)	67%
COc1cc(CNC(=O)c2sc3ncccc3c2-n2cccc2)cc(OC)c1OC	118%
O=C(Nc1ccc(S(=O)(=O)N2CCC(c3nc4ccccc4s3)CC2)cc1)c1ccc(F)cc1	63%
CC(=O)N1CCCc2cc(S(=O)(=O)N3CCC(C(=O)Nc4cccc(Cl)c4C)CC3)ccc21	74%
CCc1ccc2ncc3c(-c4ccc(C)cc4)nn(CC(=O)NCc4ccccc4)c3c2c1	57%
CCOc1ccc(NC(=O)CSc2nc3ccccc3nc2N2CCOCC2)cc1	87%
Cc1cc(C)c(NC(=O)CN2C(=O)C3(SCC(=O)N3c3ccc(F)cc3)c3ccccc32)c(C)c1 (stereo not given)	74%
